Screening results as filed in PubChem BioAssay.
In the library only some 19% were active in any assay of this set; here they are far more common.
TDP1 block = qHTS Assay for Inhibitors of Tyrosyl-DNA Phosphodiesterase (TDP1); recombinant TDP1, AlphaScreen DNA substrate cleavage; Potency, µM (titrated, usually from 130 µM), without a hit: at the top dose activity change, negative = inhibition, most hits filed as inhibitors; actives 0.28% (n = 350,000); note: potency is the fitted concentration of half-maximal effect; % is set by controls: 0 for no effect and ±100 for the full control effect; nearly all actives have a fitted effect of over 40% in size
Target sequence (Q9NUW8 whole entry, looked up): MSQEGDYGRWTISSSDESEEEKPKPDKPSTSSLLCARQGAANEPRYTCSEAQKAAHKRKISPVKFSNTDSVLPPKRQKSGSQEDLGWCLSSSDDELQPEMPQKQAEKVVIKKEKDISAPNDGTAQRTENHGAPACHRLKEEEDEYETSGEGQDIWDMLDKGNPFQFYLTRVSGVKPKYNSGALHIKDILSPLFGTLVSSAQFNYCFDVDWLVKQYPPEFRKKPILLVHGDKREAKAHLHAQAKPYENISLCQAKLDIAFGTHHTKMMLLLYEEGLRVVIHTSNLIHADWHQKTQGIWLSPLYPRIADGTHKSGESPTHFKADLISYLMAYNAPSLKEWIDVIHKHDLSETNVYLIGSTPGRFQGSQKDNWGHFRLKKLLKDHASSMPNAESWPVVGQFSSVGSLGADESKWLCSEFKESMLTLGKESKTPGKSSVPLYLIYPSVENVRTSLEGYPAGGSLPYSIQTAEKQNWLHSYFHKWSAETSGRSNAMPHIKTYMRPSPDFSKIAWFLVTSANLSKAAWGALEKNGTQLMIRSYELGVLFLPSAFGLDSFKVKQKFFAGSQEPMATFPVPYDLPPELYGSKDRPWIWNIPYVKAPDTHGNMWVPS
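Enzyme-compound mixtures sat 15 min at room temperature, followed by a 5 min reaction with 15 nM final substrate and 10 min with AlphaScreen beads. Recombinant human Tdp1 was used at 1 nM final.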
DT40 TDP1 CPT = qHTS for Inhibitors of human tyrosyl-DNA phosphodiesterase 1 (TDP1): qHTS in cells in presence of CPT; chicken DT40 Tdp1-/-;hTDP1 cells + 20 nM CPT, ATP luminescence, 48 h; Potency, µM (series often up to 46.2 µM), inactives show at the top dose activity change, negative = growth inhibition, actives largely listed as inhibitors; actives 12% (n = 420,000); AID 686979, 2013; note: potency is the fitted concentration of half-maximal effect; % is set by controls: 0 for no effect and ±100 for the full control effect; nearly all actives have a fitted effect of over 55% in size
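Chicken DT40 Tdp1-/- cells stably complemented with human TDP1 were seeded at 400 cells/well in medium containing 20 nM camptothecin, exposed to pin-transferred compounds, and grown at 37 °C for at least 48 hr. Viability was read as ATP luminescence.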
IL-1B inflam inh = qHTS for Inhibitors of Inflammasome Signaling: IL-1-beta AlphaLISA Primary Screen; THP-1 LPS/ATP IL-1B secretion, AlphaLISA, 16 h; active compounds read low; activity change, % at 57.5 µM; actives 4.7% (n = 360,000); AID 743279, 2014; in the data active = activity change below about -50%; inconclusive = mostly about -30% to -49%; note: % is set by controls: 0 for no effect and ±100 for the full control effect
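THP-1 cells pretreated 1 hr with compounds (up to 57.5 uM final), then stimulated with LPS (250 ng/mL final) plus ATP (1.25 mM final); secreted IL-1B measured by AlphaLISA after 16 hr, decreased signal indicating inhibition.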
TGFb inhibitor = qHTS for Inhibitors of TGF-b. actives 1.2% (n = 410,000). HepG2 CAGA-GFP TGF-b/SMAD3 reporter, GFP fluorescence, 18 h; TGF-beta stimulated, 500 pg/mL final. Potency, µM (doses to about 46.1 µM), inactives show at the highest dose activity, negative = inhibition, hits mostly inhibitors; note: potency is the fitted concentration of half-maximal effect; % is set by controls: 0 for no effect and ±100 for the full control effect; nearly all actives have a fitted effect of over 65% in size
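Inhibition was scored as loss of TGF-beta-induced (500 pg/mL final, 18 hours, 37 degrees C) GFP in HEPG2 cells carrying a CAGA-GFP reporter, in DMEM with 1% FBS. Well GFP was summed per cell; Activity was normalised to unstimulated and stimulated DMSO wells, then concentration-response fitting.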
DT40 TDP1 no CPT = qHTS for Inhibitors of human tyrosyl-DNA phosphodiesterase 1 (TDP1): qHTS in cells in absence of CPT | DT40 Tdp1-/- hTDP1 cells, no CPT, ATP luminescence, 48 h | Potency, µM (highest dose often 46.2 µM), without a hit: at the highest dose activity change, negative = growth inhibition, most hits filed as inhibitors | actives 15% (n = 420,000) | AID 686978, 2013; note: potency is the fitted concentration of half-maximal effect; % is set by controls: 0 for no effect and ±100 for the full control effect; nearly all actives have a fitted effect of over 55% in size
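A cellular qHTS used chicken DT40 cells lacking endogenous Tdp1 but carrying stably transfected human TDP1. Compounds were applied without camptothecin, and cell growth kinetics were judged by ATP-dependent luminescence after ≥48 hr.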
HepG2 viability = qHTS for Inhibitors of TGF-b: Cytotox Counterscreen. Potency, µM (series often up to 46.1 µM), for inactives: at the top dose activity change, negative = cytotoxicity, hits mostly cytotoxic. AID 588856, 2011. actives 0.76% (n = 410,000). HepG2 CAGA-GFP viability, ATP luminescence, 18 h; note: potency is the fitted concentration of half-maximal effect
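HepG2 CAGA-GFP cells (1000/well, DMEM with 1% FBS) received compound, then TGF-beta at 500 pg/mL final, and were incubated 18 hours at 37 degrees C. Viability was read by CellTiter-Glo luminescence. Media-only wells were set as complete cell-killing and DMSO as no toxicity.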
* = called active by the depositor; i = inactive; ? = inconclusive; · = no result given; [ ] = dose if it differs, or a comment. Unless noted, calls come from the whole dose curve; as a rule, active = well fitted curve in the direction sought with a large enough effect; inconclusive = small, poorly fitted or top-dose-only effect, or another doubt; inactive = no such curve, though single readings can be large; an effect the other way counts as inactive or inconclusive.

SMILES	TDP1 block	DT40 TDP1 CPT	IL-1B inflam inh	TGFb inhibitor	DT40 TDP1 no CPT	HepG2 viability
Cc1ccc(S(=O)(=O)N2C[C@H]3N(C(=O)OC(C)C)N(C(=O)OC(C)C)C[C@H](OC(=O)NCc4ccccc4)[C@@]3(O)C2)cc1	·	20.6µM*	-9.6	?	20.6µM*	-7.0%
COC(=O)[C@@]1(Cc2ccccc2)[C@H]2c3cc(C(=O)N4CCCC4)n(CC4CC4)c3C[C@H]2CN1C(=O)c1ccccc1	20.1%	·	·	·	·	·
Cc1ccccc1OCc1nnc(SC(C)C(=O)O)n1-c1ccccc1 (centres undefined)	·	-11.1%	-8.1	0.9%	4.6%	-56.0%
COc1ccc(Br)cc1CNc1ccc(O)cc1	12.4%	?	-94.6*	?	?	12.6µM*
CCCNC(=O)c1cnn2c(C(F)F)cc(-c3ccccc3)nc12	-1.1%	20.6µM*	·	?	20.6µM*	-28.5%
CN(CC(=O)Nc1ccc(F)cc1)C(=O)CNC(=O)C1CCCCC1	0.6%	-2.4%	0.0	1.5%	12.9%	-7.0%
COc1ccccc1N1CCN(CC(=O)N2CCCC2)CC1	·	5.7%	9.4	-17.6%	5.7%	-35.5%
CCc1ccc(-c2nn(-c3ccccc3)cc2C2SCC(=O)N2Cc2ccco2)cc1 (centres undefined)	6.0%	?	-24.8	-13.8%	?	-11.0%
Cc1cc(C(F)(F)F)c2c(N)c(C(=O)Nc3c(Cl)cccc3Cl)sc2n1	-8.5%	?	·	-5.1%	?	-49.2%
COc1ccc([C@H]2C[C@@H](O)[C@H](n3cc(-c4ccc(F)cc4)nn3)CN2CC2CCCCC2)cc1	·	?	3.0	15.5%	6.51µM*	-7.3%
COc1cccc(OCCNC(=O)Nc2cc(F)c(F)cc2Cl)c1	0.0%	12.9%	-1.3	-2.7%	0.2%	7.3%
COc1ccc(-c2c[n+]3c(n2-c2ccccc2)SCC3)cc1	·	8.2µM*	-5.6	?	4.61µM*	-17.0%
CCOc1cccc(C2Oc3nc(SC)nnc3-c3ccccc3N2C(C)=O)c1OC (centres undefined)	·	-27.2%	·	-8.8%	-25.7%	12.9%
CC1CCN(CCCNC(=O)c2nn(C)c3c2CS(=O)(=O)c2ccccc2-3)CC1	0.6%	0.5%	28.3	4.3%	24.5%	5.5%
CCOc1ccc(NCc2nnc(SCc3ccc(Cl)cc3)n2-c2ccccc2)cc1	13.5%	?	?	?	29.1µM*	-18.7%
Cc1cc(C)c(NC(=O)C2CCN(c3nc4ccccc4n4cccc34)CC2)c(C)c1	6.5%	-107.4%	·	·	?	4.6%
COc1ccnc(NCc2cccnc2)c1C#N	3.9%	2.8%	15.1	-14.0%	29.1µM*	-5.5%
CCOc1c(Br)cc(C(N)=O)cc1OC	-1.9%	-12.5%	0.0	1.4%	-20.8%	-12.2%
COc1cc(OC)cc(C(=O)Nc2cc(-c3nc4cc(Cl)ccc4o3)ccc2Cl)c1	1.9%	·	·	1.2%	·	-11.4%
COc1ccc(Cl)cc1NC(=O)CN(C)C(=O)c1ccc(-n2nc(C)cc2C)cc1	-0.3%	18.4µM*	-26.1	-27.0%	14.6µM*	-19.8%
Cc1ccc(OCCNC(=O)c2ccc(C)cc2)cc1	·	1.5%	0.0	-4.2%	13.6%	2.0%
COc1ccc(C(C)NC(=O)CN(c2cc(OC)ccc2OC)S(=O)(=O)c2ccccc2)cc1 (centres undefined)	4.5%	20.6µM*	·	-15.6%	?	-31.3%
Cc1cc(C(=O)COc2cccnc2[N+](=O)[O-])c(C)n1Cc1ccco1	-2.6%	?	5.4	-25.4%	25.9µM*	-20.5%
CN(C)Cc1c(O)c(Cl)cc2c3c(c(=O)oc12)CCCC3	-1.1%	?	21.3	-5.1%	14.6µM*	-6.5%
Cc1cc(C)n(-c2nc(C)c(C)c(=O)n2CC(=O)Nc2ccc(OC(F)(F)F)cc2)n1	7.8%	14.6µM*	·	-5.0%	18.4µM*	-19.2%
SMILES	TDP1 block	DT40 TDP1 CPT	IL-1B inflam inh	TGFb inhibitor	DT40 TDP1 no CPT	HepG2 viability
COc1cccc(-c2ccnc(-n3ncc(C(=O)NCC(C)(C)CN(C)C)c3C)n2)c1	·	7.3%	·	·	4.2%	·
CCN(CC)S(=O)(=O)c1ccc2oc(Nc3ccc(OC)cc3OC)nc2c1	0.2%	?	24.8	0.7%	18.4µM*	-14.5%
COC(=O)c1ccc(C(NC(=O)OCc2ccccc2)/C(I)=C/[C@@H](C)C(=O)NCc2ccc(C)o2)cc1 (some centres undefined)	9.9%	·	·	·	·	·
CCOC(=O)c1ccccc1NC(=O)Nc1ccc(OC)c(OC)c1	1.1%	-23.9%	-67.4*	0.1%	7.3%	1.8%
Cn1c(Cc2ccccc2)nnc1SCC(=O)Nc1ccc(N2CCOCC2)cc1	-3.5%	-1.1%	7.7	0.0%	-12.7%	-21.4%
COc1ccc(/C=N/N2CCN(C3c4ccccc4-c4ccccc43)CC2)cc1O	9.5%	?	-26.2	?	18.4µM*	-15.7%
O=C(CCc1ccccc1)N1CCN(c2ccc(F)cc2)CC1	7.2%	-20.7%	6.3	9.0%	-15.9%	-13.7%
O=C(/C=C/c1ccc(O)c(O)c1)O[C@@H]1C[C@@](OC(=O)/C=C/c2ccc(O)c(O)c2)(C(=O)O)C[C@@H](O)[C@@H]1O	·	3.0%	·	·	?	·
O=C1c2ccccc2C(=O)C1c1ccc2ccccc2n1	-3.3%	6.31µM*	-2.6	42.9%	25.9µM*	-15.5%
